What all share (type): functional
Experiment [1] deals with Plasmodium falciparum. Nature of the experiment: GSK_TCMDC: Inhibition of Plasmodium falciparum 3D7 in whole red blood cells, using parasite LDH activity as an index of growth. Test compounds present at 2uM.
Experiment [2] relates to Plasmodium falciparum. Nature of the experiment: GSK_TCMDC: Inhibition of Plasmodium falciparum Dd2 in whole red blood cells, using parasite LDH activity as an index of growth. Test compounds present at 2uM.
The subject of another experiment is HepG2. Kind of experiment: GSK_TCMDC: Percent inhibition of human HepG2 cell line. Test compounds present at 10uM.

Take `C=CCC(C(=O)Nc1ccnc2ccc(OC)cc12)C1CCN(CCCCCCC)CC1` (stereo not given): the values for the Inhibition in the experiment on Plasmodium falciparum [1], in the experiment with Plasmodium falciparum [2] and in the experiment with HepG2 were 86%, 84% and 20%, respectively.
Taken in the same sequence, the figures for `CCN(CCCN1CCCCC1)c1cc(C)nc(Nc2ccc(C)cc2Cl)n1.O=C(O)C(F)(F)F` were 93%, 25% and 44%.
Taken in the same sequence, the figures for `Cc1nnc2c(NC(=O)NC3CCCC3)cc3cc(-c4ccc(CN5CCCCC5)cc4)ccc3n12` were 99%, 93% and 100%.
The matching figures for `N#Cc1ccc(CN2CCC(Oc3ccc(NC(=O)c4ccccc4)cc3Cl)CC2)cc1.O=C(O)C(F)(F)F`: 84%, 65% and 21%.
For the compound `O=C(/C=C/c1ccc(C(F)(F)F)cc1)NCCCCCN1CCN(C(=O)Nc2ccc(Cl)c(Cl)c2)CC1`, the Inhibition in the experiment on Plasmodium falciparum [1] was found to be 95%; in the experiment with Plasmodium falciparum [2] it was 0%; in the experiment on HepG2, 37%.
Taken in the same sequence, the figures for `CCCCCCc1c(C)nc2cc(OC)ccc2c1O` were 97%, 97% and 10%.
Taken in the same sequence, the figures for `COc1ccc(F)cc1-c1ccc(C(=O)N2CCCN(c3ccc(C(F)(F)F)cn3)CC2)cc1` were 100%, 100% and 4%.
Taken in the same sequence, the figures for `N#Cc1cccc(C(=O)NC2CCN(c3ccnc(Nc4ccc(F)cc4)n3)C2)c1` (stereo not given) were 98%, 91% and 4%.
As to `CC(=O)Nc1ccc2[nH]cc(C3CCN(CC4CCC(NC(=O)/C=C/c5ccc(Cl)c(Cl)c5)CC4)CC3)c2n1` (stereo not given), the Inhibition in the experiment on Plasmodium falciparum [1] was 100%; in the experiment with Plasmodium falciparum [2] it was 79%; in the experiment on HepG2, 17%.
Taken in the same sequence, the figures for `O=C(N[C@H](CC1CCCCC1)C(=O)NC1CCCc2ccccc21)c1ccc(O)c(-c2cccc([N+](=O)[O-])c2)c1` (stereo not given in full) were 99%, 98% and 0%.
Taken in the same sequence, the figures for `COc1ccc(NC(=O)/C=C/c2ccccc2Cl)cc1OCCN1CCC(O)(c2ccc(Cl)c(C(F)(F)F)c2)CC1.Cl` were 100%, 9% and 37%.
The matching figures for `Cc1cnccc1/C=C/c1cccc(OCCCN2CCc3ccc(S(C)(=O)=O)cc3CC2)c1`: 92%, 72% and 1%.
Turning to `O=c1cc(NCCCN(Cc2cc3c(Cl)cc(Cl)cc3[nH]2)Cc2cc3c(Cl)cc(Cl)cc3[nH]2)[nH]c2ccccc12`, the Inhibition in the experiment on Plasmodium falciparum [1] came out at 87%; in the experiment on Plasmodium falciparum [2], 80%; with HepG2, 23%.
The matching figures for `CCN(CC)CCN(Cc1ccc(-c2ccc(Cl)cc2)cc1)C(=O)Cn1c(CCc2cccc(F)c2F)nc(=O)c2ccccc21.O=C(O)C(O)C(O)C(=O)O`: 100%, 75% and 45%.
For `CC(C)(C)c1ccc(NC(=O)c2cccc(CN3CCCN(CC4CCCCC4)CC3)c2)cc1.O=C(O)C(F)(F)F`, the Inhibition in the experiment with Plasmodium falciparum [1] is recorded as 93%; in the experiment on Plasmodium falciparum [2], 47%; in the experiment with HepG2 it was 97%.
Taken in the same sequence, the figures for `O=C(c1ccccc1[N+](=O)[O-])N(Cc1ccccc1)c1ccccn1` were 91%, 0% and 0%.
Regarding `Cc1ccccc1C1CCN(C2CCC(NC(=O)/C=C/c3ccc(C#N)cc3)CC2)CC1` (stereo not given), the values for the Inhibition with Plasmodium falciparum [1], with Plasmodium falciparum [2] and in the experiment on HepG2 were 87%, 13% and 39%, respectively.
The matching figures for `Nc1nccc(-c2ccc3c(/C=C/c4ccccc4)cnc(N)c3c2)n1`: 100%, 100% and 32%.
The matching figures for `CN1CCc2cc(NS(=O)(=O)c3ccc(-c4ccc(Cl)s4)cc3)c(N3CCCCC3)cc2CC1.Cl`: 98%, 29% and 14%.
As for `CC(=O)N(C)c1ccc(C(=O)Nc2cccc(-c3cccc(-c4nc5cc(C(F)(F)F)ccc5[nH]4)c3)c2)cc1`, the Inhibition in the experiment with Plasmodium falciparum [1] was 96%; with Plasmodium falciparum [2], 29%; in the experiment with HepG2, 31%.
The matching figures for `Cc1ccc(NC(C)C(=O)Nc2ccccc2)cc1S(=O)(=O)N1CCCCCC1` (stereo not given): 99%, 97% and 12%.
Taken in the same sequence, the figures for `COc1ccc(NC(=O)Nc2cccc(-c3cccc(-c4nc5ccccc5[nH]4)c3)c2)cc1` were 100%, 41% and 41%.
Taken in the same sequence, the figures for `O=C(NC1CCN(Cc2ccccc2O)C1)c1cccc(C(F)(F)F)c1.O=C(O)C(F)(F)F` (stereo not given) were 98%, 62% and 0%.
As for `CCN(CCCN1CCCCC1)c1cc(C)nc(Nc2cccc(C(F)(F)F)c2)n1.O=C(O)C(F)(F)F`, the values for the Inhibition in the experiment on Plasmodium falciparum [1], in the experiment with Plasmodium falciparum [2] and in the experiment on HepG2 were 100%, 88% and 25%, respectively.
Taken in the same sequence, the figures for `O=C(O)C(F)(F)F.O=c1cc(N2CCCNCC2)c(Cl)nn1Cc1ccc(NS(=O)(=O)c2ccc(Oc3ccccc3)cc2)cc1` were 98%, 0% and 0%.
As to `CC(CNCc1cn(Cc2cc(Br)cc(Br)c2)c2ccccc12)CNc1cc(=O)c2ccccc2[nH]1` (stereo not given), the Inhibition in the experiment with Plasmodium falciparum [1] is on record as 100%; with Plasmodium falciparum [2] it was 50%; in the experiment on HepG2, 10%.
The matching figures for `CC(=O)Nc1ccc(S(=O)(=O)NC2=NC(=N)N(OCc3ccc(Cl)c(Cl)c3)C(C)(C)N2)cc1`: 93%, 98% and 44%.
Taken in the same sequence, the figures for `CN(C(=O)C(C)(C)Oc1ccc(Cl)cc1)C1CCN(CCCCCNC(=O)/C=C/c2ccc(Cl)c(Cl)c2)CC1` were 96%, 26% and 86%.
The matching figures for `O=C(NCCCCCN1CCC(c2c[nH]c3ccccc23)CC1)c1ccc(-c2ccccc2)nc1`: 87%, 13% and 43%.
Consider `Cc1cccc2nc(-c3ccc(-c4ccc(CNCc5ccccc5)cc4)cc3)[nH]c12.O=C(O)C(F)(F)F`, for which the values for the Inhibition in the experiment with Plasmodium falciparum [1], in the experiment on Plasmodium falciparum [2] and with HepG2 were 99%, 90% and 5%, respectively.
Regarding `COc1cccc(CN2CCCC(OC(c3ccc(F)cc3)c3ccc(F)cc3)C2)c1O` (stereo not given), the Inhibition in the experiment on Plasmodium falciparum [1] turned out to be 95%; in the experiment on Plasmodium falciparum [2] it was 95%; in the experiment with HepG2, 8%.
With `O=C(c1cnn(-c2ccccc2)c1C(F)(F)F)N1CCN(c2ccnc3cc(Cl)ccc23)CC1`, the Inhibition in the experiment on Plasmodium falciparum [1] is 89%; in the experiment on Plasmodium falciparum [2], 94%; with HepG2 it was 34%.
Turning to `COc1cc2nc(NCCc3ccccc3)nc(NCc3nccs3)c2cc1OC`, the Inhibition in the experiment on Plasmodium falciparum [1] was determined as 99%; in the experiment with Plasmodium falciparum [2], 93%; in the experiment with HepG2, 1%.
Taken in the same sequence, the figures for `Nc1nc(N)c2c(ccc3c2ncn3Cc2ccccc2)n1` were 96%, 96% and 71%.
With `CC(Cc1ccc(COc2ccc(CC(CO)NCCc3cccc(Cl)c3)cc2)cc1)NCCc1cccc(Cl)c1.Cl` (stereo not given), the Inhibition in the experiment on Plasmodium falciparum [1] came out at 100%; in the experiment on Plasmodium falciparum [2] it was 86%; in the experiment with HepG2 it was 99%.
Taken in the same sequence, the figures for `Cc1cc(Oc2cc(NC(=O)c3sc4ncn(Cc5ccccc5F)c(=O)c4c3C)cc([N+](=O)[O-])c2)ccc1Cl` were 94%, 24% and 2%.
As to `Br.N=C1N=C(N)NC2(CCCCC2)N1OCCCOc1cc(Cl)c(Cl)cc1Cl`, the Inhibition in the experiment with Plasmodium falciparum [1] was determined as 94%; in the experiment on Plasmodium falciparum [2], 98%; with HepG2 it was 62%.
Taken in the same sequence, the figures for `Br.CC1(C)NC(N)=NC(=N)N1OCCCc1ccc(Cl)cc1Cl` were 95%, 95% and 54%.
The matching figures for `CN(C)CCNC(=O)[C@H](CC1CCCCC1)NC(=O)c1ccc(O)c(-c2ccc(Cl)c(Cl)c2)c1`: 98%, 97% and 0%.
Taken in the same sequence, the figures for `N=C(N)NN=CC(=O)Nc1ccc(Cl)c(C(F)(F)F)c1` were 100%, 0% and 0%.
Regarding `Cc1cc(N/N=C/c2ccccc2[N+](=O)[O-])c2cc(F)ccc2n1`, the Inhibition with Plasmodium falciparum [1] is 100%; in the experiment with Plasmodium falciparum [2], 100%; in the experiment on HepG2, 18%.
Turning to `CC[C@H](C)CNC(=O)c1cccc(-c2cccc(CN3CCC(N4CCCC4)CC3)c2)n1.O=C(O)C(F)(F)F`, the results for the Inhibition in the experiment on Plasmodium falciparum [1], in the experiment on Plasmodium falciparum [2] and in the experiment on HepG2 were 100%, 86% and 9%, respectively.
The matching figures for `NC1=NC(c2ccccc2)(c2ccccc2)C(=O)N1CCOc1ccccc1`: 90%, 57% and 42%.
Taken in the same sequence, the figures for `OC(CNCc1cccc(Oc2ccc(Cl)cc2)c1)c1cccc(C(F)(F)F)c1` (stereo not given) were 94%, 78% and 0%.
Taken in the same sequence, the figures for `CCCNc1ccc(-c2cc(C(N)=O)c3[nH]cc(C4CCN(S(=O)(=O)CC)CC4)c3c2)cn1.O=C(O)C(F)(F)F` were 99%, 42% and 6%.
For the compound `Cc1nc(-c2nc(NCCc3ccncc3)ncc2-c2ccsc2)sc1C`, the Inhibition in the experiment on Plasmodium falciparum [1] stood at 92%; in the experiment with Plasmodium falciparum [2], 87%; in the experiment with HepG2, 10%.
Regarding `CS(=O)(=O)c1ccc(CNCc2ccc(-c3cccc(-c4nc5cc(C(F)(F)F)ccc5[nH]4)c3)cc2)cc1.O=C(O)C(F)(F)F`, the figures for the Inhibition in the experiment with Plasmodium falciparum [1], in the experiment with Plasmodium falciparum [2] and in the experiment with HepG2 were 100%, 100% and 54%, respectively.
With `CC[C@H](C)CNC(=O)c1cccc(-c2ccc(CN3CCC(N4CCCC4)CC3)cc2)n1.O=C(O)C(F)(F)F`, the Inhibition with Plasmodium falciparum [1] turned out to be 100%; in the experiment on Plasmodium falciparum [2], 82%; with HepG2, 41%.
Taken in the same sequence, the figures for `Cc1cccc(C(=O)Nc2ccnc(N3CCC(N(C)Cc4ccccc4)CC3)c2)c1.O=C(O)C(F)(F)F` were 93%, 2% and 12%.
Taken in the same sequence, the figures for `CCN(CC)CCCC(C)N=c1cc(C=Cc2ccc([N+](=O)[O-])cc2)[nH]c2ccc(OC)cc12` (stereo not given) were 100%, 100% and 37%.
Taken in the same sequence, the figures for `CCCc1ccc(NC(=O)c2ccc(CN3CCCN(Cc4cccc(O)c4)CC3)cc2)cc1.O=C(O)C(F)(F)F` were 100%, 63% and 51%.
`CC(C)(C)CCOC(=O)N1CCc2c(cc(O)c(O)c2Cl)C(c2ccc(O)cc2)C1` (stereo not given): the figures for the Inhibition in the experiment on Plasmodium falciparum [1], with Plasmodium falciparum [2] and in the experiment on HepG2 were 97%, 95% and 2%, respectively.
Taken in the same sequence, the figures for `CC(C)(CN)c1nc(-c2ccc(Cl)c(O)c2)c(-c2ccnc(N)n2)[nH]1` were 95%, 95% and 34%.
Taken in the same sequence, the figures for `O=C(NCCCc1ccccc1)c1ccc(O)c(-c2cc(Cl)cc(Cl)c2)c1` were 99%, 98% and 0%.
The matching figures for `NC1=NC2(CCCCC2)N(OCCCCCCc2ccccc2)C(N)=N1`: 100%, 69% and 73%.
Take `COc1ccc(Cn2cncc2CN(CCC(C)C)C(=O)c2ccc(Cl)nc2Cl)cc1.O=C(O)C(F)(F)F`: the Inhibition with Plasmodium falciparum [1] came out at 87%; with Plasmodium falciparum [2], 61%; in the experiment with HepG2, 19%.
`COc1ccc(C=NNc2cc(C)nc3ccc(OC)cc23)c(OC)c1`: the Inhibition turned out to be 100% in the experiment on Plasmodium falciparum [1], 95% with Plasmodium falciparum [2] and 23% in the experiment on HepG2.
The matching figures for `O=C(/C=C/c1ccc(Cl)c(Cl)c1)NCCCCCN1CCC(CCNC(=O)Cc2ccc(Cl)cc2)CC1`: 83%, 0% and 45%.
Taken in the same sequence, the figures for `CS(=O)(=O)c1ccc2c(c1)CCN(CCC1CCC(NC(=O)C(=Cc3cccc(C#N)c3)c3ccc(-c4ccccc4)cc3)CC1)CC2` (stereo not given) were 99%, 13% and 24%.
The matching figures for `O=C(Nc1ccc(-c2ccc(-c3nc4ccccc4[nH]3)cc2)cc1)Nc1ccc(Cl)c(Cl)c1`: 100%, 100% and 68%.

For the origin of these results see ChEMBL document CHEMBL1157539, “Thousands of chemical starting points for antimalarial lead identification” (Nature, 2010).
